According to PubChem BioAssay (NCATS):
Inconclusive results are not listed. Active and inactive are the calls of the source. Calls come from the whole dose curve; as a rule, active = well fitted curve in the direction sought with a large enough effect; inconclusive = small, poorly fitted or top-dose-only effect, or another doubt; inactive = no such curve, though single readings can be large; an effect the other way counts as inactive or inconclusive.

Columns and labels:
[1] = target: Luciferin 4-monooxygenase (Photinus pyralis) (UniProt P08659); experiment: Biochemical firefly luciferase enzyme assay for NPC (AID 624030);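 note: purified P. pyralis luciferase at 10 nM with luciferin and ATP substrate; 0% = DMSO and -100% = full luciferase inhibition by PTC124 control; nearly all actives have a fitted effect of over 70% in size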
Sequence of Luciferin 4-monooxygenase (Photinus pyralis) (P08659 whole entry, looked up): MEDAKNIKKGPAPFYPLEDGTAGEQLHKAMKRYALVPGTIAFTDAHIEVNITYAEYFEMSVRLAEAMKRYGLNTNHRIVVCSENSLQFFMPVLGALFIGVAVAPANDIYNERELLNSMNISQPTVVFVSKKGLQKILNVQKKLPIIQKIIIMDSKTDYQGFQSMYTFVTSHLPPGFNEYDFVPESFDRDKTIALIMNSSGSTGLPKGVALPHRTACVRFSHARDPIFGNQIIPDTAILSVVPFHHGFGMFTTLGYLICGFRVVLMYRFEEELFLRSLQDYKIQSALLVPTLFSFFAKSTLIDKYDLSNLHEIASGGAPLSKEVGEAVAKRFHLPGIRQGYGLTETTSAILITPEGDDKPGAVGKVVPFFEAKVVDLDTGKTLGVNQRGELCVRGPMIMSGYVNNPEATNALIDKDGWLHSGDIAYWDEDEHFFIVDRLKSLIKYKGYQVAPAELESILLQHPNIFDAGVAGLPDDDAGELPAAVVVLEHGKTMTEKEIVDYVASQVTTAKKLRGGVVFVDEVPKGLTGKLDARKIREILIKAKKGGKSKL
How it was run: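 Purified P. pyralis luciferase at 10 nM in 50 mM Tris Acetate (final), luminescence read within 5 minutes of enzyme addition to compounds. Activity normalised to PTC124 versus DMSO; concentration-response curves classed by r2, magnitude and activity.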

[2] = qHTS profiling for inhibitors of Plasmodium falciparum proliferation (AID 504749); note: potency is the fitted concentration of half-maximal effect;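 for activity, negative = inhibition: 0% = DMSO vehicle and full inhibition = artemisinin control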; for all read-outs here: nearly all actives have a fitted effect of over 60% in size; conditions: P. falciparum in erythrocytes, SYBR Green DNA, 72 h; for activity, negative = inhibition: at 28.7 µM (top of the series)
How it was run: (§1)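 Each compound contacts P. falciparum-infected red blood cells for 72 h at 37 C; lysis buffer (Tris, EDTA, saponin, Triton X, SYBR Green I) is added and fluorescence measured next morning; values normalized to controls.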

ATS189 = experiment: as above; conditions: P. falciparum in erythrocytes, SYBR Green DNA, 72 h; series mostly up to 28.7 µM
How it was run: as §1

CP185 = experiment: as above; conditions: P. falciparum in erythrocytes, SYBR Green DNA, 72 h; series mostly up to 28.7 µM
How it was run: as §1

CP191 = experiment: as above; conditions: P. falciparum in erythrocytes, SYBR Green DNA, 72 h; series mostly up to 28.7 µM
How it was run: as §1

CP192 = experiment: as above; conditions: P. falciparum in erythrocytes, SYBR Green DNA, 72 h; series mostly up to 28.7 µM
How it was run: as §1

CP238 = experiment: as above; conditions: P. falciparum in erythrocytes, SYBR Green DNA, 72 h; series mostly up to 28.7 µM
How it was run: as §1

CP250 = experiment: as above; conditions: P. falciparum in erythrocytes, SYBR Green DNA, 72 h; series mostly up to 28.7 µM
How it was run: as §1

CP252 = experiment: as above; conditions: P. falciparum in erythrocytes, SYBR Green DNA, 72 h; series mostly up to 28.7 µM
How it was run: as §1

CP256 = experiment: as above; conditions: P. falciparum in erythrocytes, SYBR Green DNA, 72 h; series mostly up to 28.7 µM
How it was run: as §1

CP262 = experiment: as above; conditions: P. falciparum in erythrocytes, SYBR Green DNA, 72 h; series mostly up to 28.7 µM
How it was run: as §1

CP329 = experiment: as above; conditions: P. falciparum in erythrocytes, SYBR Green DNA, 72 h; series mostly up to 28.7 µM
How it was run: as §1

Dd2 = experiment: as above; conditions: P. falciparum in erythrocytes, SYBR Green DNA, 72 h; series mostly up to 28.7 µM
How it was run: as §1

FAB9 = experiment: as above; conditions: P. falciparum in erythrocytes, SYBR Green DNA, 72 h; series mostly up to 28.7 µM
How it was run: as §1

PC49 = experiment: as above; conditions: P. falciparum in erythrocytes, SYBR Green DNA, 72 h; series mostly up to 28.7 µM
How it was run: as §1

TAB109 = experiment: as above; conditions: P. falciparum in erythrocytes, SYBR Green DNA, 72 h; series mostly up to 28.7 µM
How it was run: as §1

[3] = qHTS for Inhibitors of Plasmodium falciparum (DD2) proliferation (AID 504314);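 note: parasite DNA measured by SYBR Green fluorescence after red cell lysis; plate controls were DMSO vehicle for no effect and artemisinin wells for full effect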
How it was run: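 SYBR Green DNA-fluorescence growth assay: infected RBCs at 0.3% parasitemia, 2.5% hematocrit, 72 h compound exposure, 37C, 5% CO2; overnight lysis with dye at RT; normalized to 0.29 uM artemisinin and vehicle.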

[4] = qHTS for Inhibitors of Plasmodium falciparum (7G8) proliferation (AID 504316);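 note: 0% = DMSO vehicle and -100% = 0.29 µM artemisinin full kill; nearly all actives have a fitted effect of over 65% in size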
How it was run: (§2)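 Parasite growth measured as SYBR Green DNA fluorescence (ex 485, em 535 nm) after overnight lysis following 72 h culture at 37 °C, 0.3% parasitemia, 2.5% hematocrit. Values normalized against DMSO and 0.29 uM artemisinin controls, with plate-stack correction.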

[5] = qHTS for Inhibitors of Plasmodium falciparum (CP250) proliferation (AID 504320);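 note: plate controls were DMSO vehicle for no effect and 0.29 µM artemisinin control for full effect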
How it was run: as §2

CCN(CC)C(=O)Nc1ccc(OC[C@H](O)CNC(C)(C)C)c(C(C)=O)c1
inactive: Potency [1] | activity, negative = inhibition ([2]; parasite line A) 5.16% | activity, negative = inhibition ([2]; parasite line B) -3.7% | Potency (ATS189) | Potency (CP185) | Potency (CP191) | Potency (CP192) | Potency (CP238) | Potency (CP250) | Potency (CP252) | Potency (CP256) | Potency (CP262) | Potency (CP329) | Potency (Dd2) | Potency (FAB9) | Potency (PC49) | Potency (TAB109)

C=CCN1C=C2C(=O)C(C)(OC(=O)CCC(=O)OC)C(=O)C=C2C=C1C1CC1 (stereo unspecified)
inactive: Potency [3] | Potency [4] | Potency [5]

CC1(Cn2ccnn2)[C@H](C(=O)O)N2C(=O)C[C@H]2S1(=O)=O (stereo partly specified)
inactive: Potency [1] | activity, negative = inhibition ([2]; parasite line A) 4.59% | activity, negative = inhibition ([2]; parasite line B) 0.438% | Potency (ATS189) | Potency (CP185) | Potency (CP191) | Potency (CP192) | Potency (CP238) | Potency (CP250) | Potency (CP252) | Potency (CP256) | Potency (CP262) | Potency (CP329) | Potency (Dd2) | Potency (FAB9) | Potency (PC49) | Potency (TAB109)

CC[C@@]1(O)CC2CN(CCc3c([nH]c4ccccc34)[C@](C(=O)OC)(c3cc4c(cc3OC)N(C)C3[C@@](O)(C(=O)OC)C(OC(C)=O)[C@]5(CC)C=CCN6CC[C@@]43C65)C2)C1 (stereo partly specified)
active: Potency ([2]; parasite line A) 2.51 µM | Potency ([2]; parasite line B) 1.12 µM | Potency (ATS189) 3.98 µM | Potency (CP185) 2.24 µM | Potency (CP191) 2.82 µM | Potency (CP192) 3.38 µM | Potency (CP238) 3.16 µM | Potency (CP250) 3.55 µM | Potency (CP252) 3.55 µM | Potency (CP256) 3.16 µM | Potency (CP262) 1.69 µM | Potency (CP329) 3.01 µM | Potency (Dd2) 0.355 µM | Potency (TAB109) 3.16 µM
inactive: Potency [1]

OCC1O[C@H](O[C@H]2C(O)C(O)C(O)O[C@@H]2CO)C(O)C(O)C1O (stereo partly specified)
inactive: Potency [1] | activity, negative = inhibition ([2]; parasite line A) 7.88% | activity, negative = inhibition ([2]; parasite line B) 6.42% | Potency (ATS189) | Potency (CP185) | Potency (CP191) | Potency (CP192) | Potency (CP238) | Potency (CP250) | Potency (CP252) | Potency (CP256) | Potency (CP262) | Potency (CP329) | Potency (Dd2) | Potency (FAB9) | Potency (PC49) | Potency (TAB109)

CCC(=O)O[C@]1(C(=O)CCl)[C@@H](C)CC2C3C[C@H](F)C4=CC(=O)C=CC4(C)[C@@]3(F)C(O)CC21C (stereo partly specified)
inactive: Potency [1] | Potency (FAB9)
active: Potency ([2]; parasite line A) 12.6 µM | Potency ([2]; parasite line B) 11.2 µM | Potency (ATS189) 10 µM | Potency (CP185) 11.2 µM | Potency (CP191) 7.94 µM | Potency (CP238) 8.91 µM | Potency (CP250) 12.6 µM | Potency (CP252) 8.91 µM | Potency (CP256) 11.2 µM | Potency (CP262) 9.53 µM | Potency (CP329) 15.1 µM | Potency (Dd2) 7.94 µM | Potency (TAB109) 5.01 µM

C#C[C@]1(O)CC[C@H]2[C@H]3[C@H](CC[C@@]21C)C1=C(CC(=O)CC1)C[C@@H]3C
inactive: Potency [1] | activity, negative = inhibition ([2]; parasite line A) -14.8% | activity, negative = inhibition ([2]; parasite line B) -21.9% | Potency (ATS189) | Potency (CP185) | Potency (CP191) | Potency (CP192) | Potency (CP238) | Potency (CP250) | Potency (CP252) | Potency (CP256) | Potency (CP262) | Potency (CP329) | Potency (Dd2) | Potency (FAB9) | Potency (PC49) | Potency (TAB109)

C[C@@H]1CCN(C(=O)[C@H](CCCNC(=N)N)NS(=O)(=O)c2cccc3c2NC[C@H](C)C3)[C@@H](C(=O)O)C1
inactive: Potency [1] | activity, negative = inhibition ([2]; parasite line A) 3.79% | activity, negative = inhibition ([2]; parasite line B) 10.6% | Potency (ATS189) | Potency (CP185) | Potency (CP191) | Potency (CP192) | Potency (CP238) | Potency (CP250) | Potency (CP252) | Potency (CP256) | Potency (CP262) | Potency (CP329) | Potency (Dd2) | Potency (FAB9) | Potency (PC49) | Potency (TAB109)

Nc1nc(Cl)nc2c1ncn2[C@@H]1O[C@H](CO)[C@H](O)C1F (stereo partly specified)
inactive: Potency [1] | activity, negative = inhibition ([2]; parasite line A) -2.17% | Potency (ATS189) | Potency (CP185) | Potency (CP191) | Potency (CP192) | Potency (CP238) | Potency (CP250) | Potency (CP252) | Potency (CP256) | Potency (CP262) | Potency (CP329) | Potency (Dd2) | Potency (FAB9) | Potency (PC49) | Potency (TAB109)

CC1CCC(O)C/C1=C\C=C1/CCCC2(C)C1CCC2C(C)/C=C/C(C)C(C)C (stereo unspecified)
inactive: Potency [1] | activity, negative = inhibition ([2]; parasite line A) -1.73% | activity, negative = inhibition ([2]; parasite line B) -28.9% | Potency (ATS189) | Potency (CP185) | Potency (CP191) | Potency (CP192) | Potency (CP238) | Potency (CP250) | Potency (CP252) | Potency (CP256) | Potency (CP262) | Potency (CP329) | Potency (Dd2) | Potency (FAB9) | Potency (PC49) | Potency (TAB109)
